# Screens deposited in PubChem BioAssay by National Center for Advancing Translational Sciences (NCATS).
# TDP1 cell CPT – qHTS for Inhibitors of human tyrosyl-DNA phosphodiesterase 1 (TDP1): qHTS in cells in presence of CPT; Potency, µM (highest dose often 46.2 µM), for inactives: at the highest dose activity change, negative = growth inhibition, actives largely listed as inhibitors; hit rate 12% among 420,000; AID 686979, 2013; chicken DT40 Tdp1-/-;hTDP1 cells + 20 nM CPT, ATP luminescence, 48 h; further: potency means the concentration at half of the fitted maximal effect; nearly all actives have a fitted effect of over 55% in size
#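 Chicken DT40 Tdp1-/- cells stably complemented with human TDP1 were seeded at 400 cells/well in medium containing 20 nM camptothecin, exposed to pin-transferred compounds, and grown at 37 °C for at least 48 hr. Viability was read as ATP luminescence.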
# HT1080NT lethal – qHTS for induction of synthetic lethality in tumor cells producing 2HG: qHTS for the HT-1080-NT fibrosarcoma cell line; HT-1080-NT fibrosarcoma viability, CellTiter-Glo ATP luminescence, 48 h; Potency, µM (highest dose often 46.1 µM), for the others: at the top dose activity, negative = less viability, hits mostly cytotoxic; hit rate 1.6% among 360,000;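 further: NT is the 2HG producing partner of a matched IDH1 knockdown line; potency means the concentration at half of the fitted maximal effect; 0% = DMSO-treated cells and -100% = media-only wells without cells; nearly all actives have a fitted effect of over 55% in size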
#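 Compounds were tested in concentration-response format on HT-1080-NT cells for 48 hours at 37 degrees C. Cell viability came from CellTiter-Glo luminescence; curves were classified by r2, response magnitude and activity.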
# HT1080 IDH1KD tx – qHTS for induction of synthetic lethality in tumor cells producing 2HG: qHTS for the HT-1080-IDH1KD cell line; hit rate 2% among 360,000; Potency, µM (titrated, usually from 46.1 µM), for the others: top-dose activity, negative = toxicity, most hits filed as cytotoxic; HT-1080 IDH1 knockdown viability, ATP luminescence, 48 h;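 further: potency means the concentration at half of the fitted maximal effect; 0% = DMSO wells and -100% = cell-free medium wells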
#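 Luminescent ATP read-out (CellTiter-Glo, 10 min at room temperature) after 48 h compound exposure at 37 °C gave viability of IDH1-knockdown HT-1080 cells. Activity was normalised to DMSO and cell-free wells, then fitted as concentration-response curves.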
# DT40 TDP1 no CPT – qHTS for Inhibitors of human tyrosyl-DNA phosphodiesterase 1 (TDP1): qHTS in cells in absence of CPT; DT40 Tdp1-/- hTDP1 cells, no CPT, ATP luminescence, 48 h; Potency, µM (top dose mostly 46.2 µM), without a hit: at the highest dose activity change, negative = growth inhibition, hits mostly inhibitors; hit rate 15% among 420,000; further: potency means the concentration at half of the fitted maximal effect; nearly all actives have a fitted effect of over 55% in size
#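 Chicken DT40 Tdp1-/- cells complemented with human TDP1, screened without camptothecin (DMSO vehicle only), 400 cells/well. Compounds pin-transferred, cells incubated at 37 °C for at least 48 hr. Growth read as ATP-dependent luminescence (CellTiter-Glo, 30 min at RT).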
# IL1B secr inh – qHTS for Inhibitors of Inflammasome Signaling: IL-1-beta AlphaLISA Primary Screen. THP-1 LPS/ATP IL-1B secretion, AlphaLISA, 16 h; hits give low values. activity change, % at 57.5 µM. hit rate 4.7% among 360,000; in the data active means activity change below about -50%; inconclusive means mostly about -30% to -49%
#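 Secreted IL-1B measured by AlphaLISA bead assay after 16 h compound exposure of THP-1 cells; compounds (final up to 57.5 uM) added 1 h before LPS (250 ng/mL) and ATP (1.25 mM) stimulation; lower signal means less secretion.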
# The depositor's hits bear a star; ? = inconclusive; · = no result shown; [ ] = another dose, or the depositor's remark. Compounds with a hit are over-represented: about 19% of the library has one in this group of screens. Unless noted, the call rests on the fitted dose curve; in most records, active means well fitted curve in the direction sought with a large enough effect; inconclusive means small, poorly fitted or top-dose-only effect, or another doubt; inactive means no such curve, though single readings can be large; an effect the other way counts as inactive or inconclusive. Unless noted, on the % scale 0 is the no-effect control and ±100 the full control effect.
SMILES,TDP1 cell CPT,HT1080NT lethal,HT1080 IDH1KD tx,DT40 TDP1 no CPT,IL1B secr inh
O=C1/C(=C/c2cccnc2)N=C2CCCCCN12,-9%,12%,7%,-12%,-6
COc1cc(CNCc2ccc(OC)c(OC)c2OC)cc(OC)c1,18µM*,0%,?,21µM*,?
CCCCCCCCNS(=O)(=O)CCNCc1ccc(OC)cc1,?,-25%,?,?,-61*
CCCCNC(=O)/C(C#N)=C/c1ccc(F)cc1F,?,-8%,-15%,?,-90*
COC(=O)[C@]1(Cc2ccccc2)N[C@H](CN(C)C(C)=O)[C@@H]2C(=O)N(C)C(=O)[C@@H]21,1%,9%,12%,3%,37
CC(C)Nc1nc(-c2ccccc2F)c2sc(-c3ccccc3)cc2n1,?,9%,-7%,?,3
CCOC(=O)/C=C/[C@H]1CCc2cccc(Cl)c2O1,-17%,10%,8%,-2%,31
CCCCCCCCCCCCCCC(F)C(=O)O (configuration not stated),4%[4.12 µM],·,·,9%[4.12 µM],·
COCCCNC(=O)c1cccn2c(=O)c3cc4ccccc4cc3nc12,18µM*,-8%,?,7.3µM*,-86*
COCCCNC(=O)C1CCCN(c2ncnc3onc(C)c23)C1 (configuration not stated),18µM*,·,·,?,·
Cc1cc(-c2nnc(SCC(=O)Nc3nc(-c4ccccc4)cs3)o2)no1,15µM*,-1%,1%,?,10
Cc1ccc(C(C)(C)c2ccc(C)cc2)cc1,3%,·,·,8%,·
O=C(Cc1ccc(NC(=O)N2CCSc3ncccc32)cc1)NCc1cccc(Cl)c1,?,·,·,21µM*,·
CC1CCCC2(C1)NC(=S)c1c(sc3c1CCCC3)N2 (configuration not stated),?,-11%,-4%,3.7µM*,-2
COc1ccc(C(=O)OCC(=O)NCC2CCCO2)cc1S(=O)(=O)N1CCCc2ccccc21 (configuration not stated),-1%,-4%,-8%,?,80
COc1cccc(CN(Cc2ccccc2F)S(=O)(=O)c2ccc(S(=O)(=O)NCc3ccccc3)cc2)c1,?,-1%,1%,?,12
CC(C)(C)c1nn(-c2ccccc2)c2[nH]c(=O)c(CNc3ccc4c(c3)OCCO4)cc12,-30%,?,?,-20%,28
COC(=O)c1cccc(NC(=S)Nc2ccc(Cl)c(Cl)c2)c1,-2%,-20%,?,26µM*,-65*
CCCCC/C=C\C/C=C\C/C=C\C/C=C\CCCC(=O)O[C@@H](CO)COC(=O)CCCCCCCCCCCCCCCCC,0%[4.12 µM],·,·,-2%[4.12 µM],·
O=C(Nc1ccnn1C1CCN(C/C=C/c2ccccc2)CC1)c1cccc(F)c1,?,-14%,?,0%,-53*
COc1ccc(S(N)(=O)=O)cc1C(=O)OCC(=O)N1c2ccccc2NC(=O)C1(C)C,12%,20%,7%,-16%,4
O=C(CSc1nc2c(c(=O)[nH]1)CCC2)Nc1cccc(O)c1,-26%,·,·,-18%,·
COc1ccccc1C(c1nnnn1Cc1ccccc1)N1CCN(C2CCCC2)CC1 (configuration not stated),?,0%,-1%,?,-17
Cc1cc[n+](CC2OCc3ccccc3CO2)cc1,?,?,-2%,18µM*,47
COc1ccc(-c2nnc(NC(=O)c3ccccc3C)o2)cc1,16µM*,-16%,-28%,15µM*,10
